Experimental data taken from PubChem BioAssay AID1878 (Sanford-Burnham Center for Chemical Genomics, 2009).
About 200 (20%) of roughly 1,000 compounds were called active. A selection follows. Entries with a potency or affinity are not part of this list. A number with no mark means an inactive call. Rule as the data show it: active = inhibition above about 55%; inactive = the rest.

Molecular target: Dual specificity protein phosphatase 3 (Homo sapiens) (UniProt P51452)
Test: VHR1 phosphatase inhibitors, biochemical (AID 1878)
Settings: recombinant VHR phosphatase, fluorogenic substrate; at 13.3 µM; stronger effect = higher value

Sequence of Dual specificity protein phosphatase 3 (Homo sapiens) (P51452 whole entry, looked up): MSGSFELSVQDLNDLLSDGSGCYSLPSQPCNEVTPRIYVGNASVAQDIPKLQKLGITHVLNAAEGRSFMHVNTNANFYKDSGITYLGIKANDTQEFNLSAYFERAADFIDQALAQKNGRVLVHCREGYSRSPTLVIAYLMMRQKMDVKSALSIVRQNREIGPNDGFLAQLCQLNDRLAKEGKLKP

SMILES	inhibition
COc1ccc(S(=O)(=O)NCC2CCCN(Cc3cn(C)nc3C)C2)cc1 (configuration not stated)	0.5%
CCc1ccccc1S(=O)(=O)c1c(C)cc(C)nc1Cl	-1.3%
N=C1/C(=C\c2ccc(-c3ccc(C(=O)O)cc3)o2)C(=O)N=C2SC=C(c3ccccc3)N12	97.1% (active)
CC(C(=O)Nc1cccc(S(=O)(=O)N2CCOCC2)c1)N1CCN(C)CC1 (configuration not stated)	-1.7%
COc1cc(OC)c(NC2=CC(=O)C(=O)c3ccccc32)cc1Cl	6.7%
COc1cc2c(cc1OC)-c1cc(Nc3cccc(F)c3)nc(=O)n1CC2	14.3%
Nc1nc(-c2cc(O)ccc2[N+](=O)[O-])cc(-c2ccccc2)c1[N+](=O)[O-]	80.5% (active)
O=C(O)CCC(=O)N1N=C(c2ccccc2)CC1c1ccc(Br)cc1 (configuration not stated)	-7.5%
O=C(NC1CC2CCCC(C1)N2)c1ccccc1 (configuration not stated)	-12.1%
CCN(CC)c1ccc(NC(=O)c2c(C)noc2C)cc1	-3.1%
COc1ccccc1Nc1nn2c(=O)c3ccc(C(=O)NCc4cccnc4)cc3nc2s1	97.1% (active)
COc1cccc(NC(=O)CN(C)S(=O)(=O)c2ccc3[nH]c(=O)oc3c2)c1	9%
COc1cc(NC(=O)c2noc(C)c2[N+](=O)[O-])c(OC)cc1Cl	-2.3%
CN(C)c1ccc(C(=S)N2CCN(Cc3ccccc3)CC2)cc1	56.8% (active)
O=C(Cn1cnc2c(oc3nc4c(cc32)CCCC4)c1=O)Nc1cccc(Cl)c1	37.7%
O=C(CSc1nc(-c2ccccc2)nc2c1Cc1ccccc1O2)Nc1ccc(C(=O)O)cc1	98.8% (active)
Cc1ccc(CC(=O)NC2CCN(C)CC2)cc1	21.9%
CC1CC(C)CN(CCCNC(=O)c2ccc(CNS(=O)(=O)c3ccc(F)cc3)cc2)C1 (configuration not stated)	2.4%
CCN(CC)CCCNC(=O)c1oc2ccc3c(c2c1C)C(O)CC(C)(C)O3 (configuration not stated)	-1.6%
COc1ccc(NC(=O)CN2C(=O)/C(=C3\SC(=S)N(CCC(=O)O)C3=O)c3ccccc32)cc1	74.7% (active)
Nc1ncc(Br)cc1S(=O)(=O)NCCC(=O)NCc1ccc(F)cc1	4.1%
COc1ccc(Br)cc1S(=O)(=O)N1CCCc2ccccc21	-6.5%
COC(=O)c1ccccc1NC(=O)c1cc2ccccc2o1	12.8%

SMILES	inhibition
COc1ccc2c(c1)c(C(=O)N/N=C/c1ccc(OC)c(OC)c1)c(C)n2C	-4.6%
CCC1CCCCN1CCCNC(=O)CS(=O)Cc1nc(-c2ccc(OC)c(OC)c2)oc1C (configuration not stated)	15.7%
Cc1ccc2nc(/C(C#N)=C/c3ccc(-c4cccc([N+](=O)[O-])c4)o3)[nH]c2c1	96.4% (active)
CCCCNC(=O)CCc1c(C)nc2c(c(C)nn2-c2ccccc2)c1C	-6.7%
CCC(=O)N1CCc2cc(S(=O)(=O)CCC(=O)NCc3ccc(OC)cc3)ccc21	20%
O=C(Nc1cccc2cccnc12)c1cccc(Cl)c1	2.2%
O=C(CC12CC3CC(CC(C3)C1)C2)NCc1ccc(F)cc1	-9.3%
COc1ccc(CC(=O)N/N=C(\C)CC(=O)Nc2ccc(N(C)C)cc2)cc1	-12.6%
COc1ccc(Br)cc1/C=N/n1nnnc1N	5.9%
CCOc1ccccc1C(=O)NC1CC2CCCC(C1)N2Cc1ccc(C)cc1 (configuration not stated)	9.8%
COc1ccc(C2CC(=O)C(C=NCCO)=C(O)C2)cc1 (configuration not stated)	-0.8%
CCOc1cc(/C=C(/C#N)C(=O)Nc2ccc(OC)cc2)ccc1OCc1ccc(C(=O)O)cc1	90.9% (active)
COc1cc(NC(=O)CSc2ncnc3sc4c(c23)CCCC4)c(C(=O)O)cc1OC	55.5% (active)
CC1CCCN(CCCNC(=O)C2CCN(S(=O)(=O)N3CCC4(CC3)OCCO4)CC2)C1 (configuration not stated)	2.1%
CCc1c(C)nc2c(-c3ccccc3)c(-c3ccccc3)[nH]n2c1=O	1.4%
CCCCN(CCCNC(=O)c1ccc(CS(=O)(=O)c2c(Cl)cccc2Cl)o1)Cc1ccccc1	-4.4%
CC(C)(C)c1ccc(O)c(N=Cc2c(O)ccc3ccccc23)c1	-0.4%
COc1ccc(C(=O)N(C)CCCC2CCCC2)cc1OC1CCN(C(C)C)CC1	-11.7%
COc1ccc(C(=O)C2CCCN(C(=O)c3cccc(N(C)C)c3)C2)cc1OC (configuration not stated)	16.4%
NS(=O)(=O)c1ccc(NC(=S)NC2CCCCCC2)cc1	56.7% (active)
COc1ccc(Nc2nc(-c3sc(C)nc3C)cs2)c(OC)c1	23%
Oc1ccc(/C=N/Nc2ncc(Cl)cc2Cl)cc1	14.3%
O=C(Cc1ccccc1)Nc1ccc(C(=O)Nc2ccc(O)cc2)cc1	1.2%

SMILES	inhibition
COc1cc(C(C)=O)ccc1OCC(O)CN1CCN(c2ccc(F)cc2)CC1 (configuration not stated)	-0.4%
O=C(NC1=NN(c2ccccc2)CC1)Nc1ccccc1F	-3.5%
Cc1ccccc1OCCCN1CCOCC1	2%
Cc1ccc(NC(=O)C(=O)NCc2ccc(/C=N/NC(=O)c3c(C)nc4ccccn34)o2)cc1	18.4%
O=C(Cn1c(=O)c2c3c(sc2n(Cc2ccccc2)c1=O)CCCC3)NCCO	-0.2%
Nc1cc(=O)[nH]c(SCCSc2ccc(F)cc2)n1	-2.2%
COc1cccc(CNC(=O)CCNS(=O)(=O)c2ccc3c(c2)oc(=O)n3C)c1	-4.6%
O=C1CCCN1CCCNC(=S)Nc1ccc(F)c(Cl)c1	58.6% (active)
CCN(CC)c1ccc(NS(=O)(=O)c2ccc(-c3ccc(=O)[nH]n3)o2)c(C)c1	-2.9%
COCCNc1cc(C)nc2c3c(C)cc(C)nc3nn12	9.5%
Cc1ccccc1C(=O)NC[C@@H]1CCCN2CCCC[C@H]12	-3.5%
O=C(Nc1ccc2oc(-c3cccnc3)nc2c1)c1ccc2c(c1)OCCO2	62.5% (active)
O=C(N=C1SC2CS(=O)(=O)CC2N1Cc1ccccc1)C1CCCO1 (configuration not stated)	-9.5%
N#Cc1ccc(OS(=O)(=O)c2ccc(-c3ccon3)s2)cc1	1.6%
O=c1c2c(-c3cccc([N+](=O)[O-])c3)ccnc2[nH]n1-c1ccccc1	74.2% (active)
O=P(Cc1ccccc1)(c1ccccc1)c1ccccc1	6.2%
CCOC(=O)c1c(C)[nH]c(C)c1S(=O)(=O)NC1CCN(C(=O)OCC)CC1	-2%
Nc1ccc2nc3c(=O)[nH]c(=S)[nH]c3nc2c1	61.5% (active)
CC(C)c1nn2c(=O)cc(COc3cccc(NC(=O)c4ccco4)c3)nc2s1	10.3%
CC(NC(=O)C(=O)N1CCCCC1)C(c1cccs1)N1CCN(C)CC1 (configuration not stated)	-4.5%
Cc1nnc(NC(=O)c2cccc(Br)c2)s1	4%
COc1cc(OC)nc(Oc2ccc(N)c(C)c2)n1	17.4%
C/C(N)=C(/C#N)C(=O)COC(=O)c1cc(-c2ccc(Br)cc2)nc2ccccc12	-2.7%

SMILES	inhibition
COC(=O)c1cc(S(=O)(=O)NCCN2CCN(c3ccccc3F)CC2)c[nH]1	17.5%
COc1ccccc1N(CC(O)CN1CCC(C)CC1)S(=O)(=O)c1ccccc1 (configuration not stated)	-7.2%
Cc1c(CCCN)c2ccccc2n1Cc1ccccc1	-12.5%
CCCN1C2CCCC1CC(NC(=O)c1ccccc1OC)C2 (configuration not stated)	-6.6%
Cc1ccc(NC(=O)CCS(=O)(=O)c2ccc3c(c2)NC(=O)C(C)S3)nc1 (configuration not stated)	-1.8%
CN(C)S(=O)(=O)c1ccc(C(=O)N2CC(=O)Nc3ccc(F)cc3C2c2ccc(F)cc2)cc1 (configuration not stated)	26.6%
COc1ccc(C(CC(=O)Nc2ncccc2C)N2Cc3ccccc3C2=O)cc1 (configuration not stated)	-9.5%
COc1ccc(-n2nc(C(=O)NCC3CCCO3)c3ccccc3c2=O)cc1 (configuration not stated)	-4%
Cc1ccc2oc(Nc3nc(-c4ccccc4)cc(=O)[nH]3)nc2c1	61.1% (active)
CC(C)NC(=O)CN1C(=O)CSc2ccc(S(=O)(=O)N3CCCC3)cc21	15.9%
O=C(Nc1c(C(=O)N2CCC(N3CCCCC3)CC2)oc2ccccc12)c1ccc(F)cc1	-2.2%
CCN(Cc1ccc(NC(C)=O)cc1)CC1CCCN(CCc2cccc(F)c2)C1 (configuration not stated)	6.3%
Cc1nc(C)c(C(=O)Nc2cccc(C)c2C)s1	32.5%
COc1ccc2c(C)nc(N/C(N)=N/S(=O)(=O)c3ccc(C)cc3)nc2c1	26.9%
Cn1c(=O)oc2cc(S(=O)(=O)NCCC(=O)NCc3ccccc3Cl)ccc21	14.6%
COc1ccc(NC(=O)c2cc3ccc4c5ccccc5[nH]c4c3cc2O)cc1	19.8%
N=C1/C(=C/c2ccc(-c3cccc(C(=O)O)c3)o2)C(=O)N=C2SC=C(c3ccccc3)N12	79.5% (active)
CC(C)(C)C(=O)NN=C1CCC(c2ccccc2)CC1 (configuration not stated)	-3.9%
Cc1cc(C)cc(N2CC(O)=C(c3nc4ccccc4c(=O)[nH]3)C2=N)c1	60.5% (active)
CN1C(C)(C)CC(NC(=O)c2ccco2)CC1(C)C	-4.7%
COc1ccc(-c2n[nH]c3c2CN(C(=O)c2ccc(OC)c(OC)c2)CC3)cc1	-2.9%
COc1ccc(CCC(=O)NNC(=O)Nc2ccc(OC)c(OC)c2)cc1	1.3%
Cc1cc(Br)c(S(=O)(=O)NCc2cccnc2)cc1C	5.2%
